Test results taken from PMC5540273 (PLoS ONE, 2017).
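Note: KINOMEscan kinase panel screen.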

These compounds were tested on TSSK3. Settings: concentration: 1 μM, replicates: in singlicate; n = 1.
For CC(C)(C)n1cnc2c(N)ncnc21 [SKF-97359], the “%Inh” value was 45%. In the case of Cc1cccc(Cn2ccn3c(=O)cc(N4CCOCC4)nc23)c1 [GSK2297542], the “%Inh” value is reported as 17%. With c1ccc(-c2cc(-c3c[nH]nc3-c3ccccn3)ccn2)cc1 [GW576604] the “%Inh” value was 2%. In the case of O=C(Nc1cccc(-c2nn3ncccc3c2-c2ccnc(Nc3cccc(C(F)(F)F)c3)n2)c1)c1c(F)cccc1F [GSK299495], the “%Inh” value is reported as 18%. For COc1cc2c(cc1OC[C@@H](O)CO)ncc1c3ccc(C#N)cc3[nH]c21, the “%Inh” value was 0%. With N#Cc1ccc(-c2cc(-c3c[nH]nc3-c3ccccn3)ccn2)cc1 [GW693028] the “%Inh” value was 8%. For Fc1ccc(-c2ncn(CCCN3CCOCC3)c2-c2ccccn2)cc1 [SB-211742], the “%Inh” value was 0%. In the case of COc1ccc(Nc2nccc(N3CCC(NC(=O)Nc4cccc(C(C)=O)c4)C3)n2)cc1 (centres unmarked) [GSK1379731], the “%Inh” value is reported as 8%. Cn1cc(-c2ccc3c(c2)CCN3C(=O)Cc2ccccc2Cl)c2c(N)ncnc21 [GSK2608885] was tested, and the “%Inh” value was 7%. For CNc1ncnc2[nH]ncc12 [SKF-18355], the “%Inh” value was 0%. Cc1cccc(-c2nc(Nc3ccc4ncsc4c3)c3ccccc3n2)n1 [GW867588] was tested, and the “%Inh” value was 0%. With [2H]C([2H])(c1cccc(C(F)(F)F)c1C)n1ccn2c(=O)nc(N3CCOCC3)cc12 [GSK2336394] the “%Inh” value was 14%. For Cc1c2ccc(N(C)c3ccnc(Nc4cccc(S(N)(=O)=O)c4)n3)cc2nn1Cc1ccccc1.Cl.Cl [GW787226], the “%Inh” value was 0%. In the case of O=C(c1ccc(-c2cc(-c3c[nH]nc3-c3ccccn3)ccn2)cc1)N1CCOCC1 [GW812171], the “%Inh” value is reported as 0%.
